# From PubChem BioAssay AID771 (SRMLSC, 2007)
# Where “and” joins values, the source holds several entries; their conditions need not be identical. Equal entries are not always repeated. Hit rate of the full screen: of about 3,300 compounds, about 55 (2%) were called active.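 Rule for the calls: active = growth inhibition above 90%, meaning viable cell count by imaging cut by more than 90% versus vehicle controls; inactive = growth inhibition below 90%.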 For the sample, actives were picked, then their nearest neighbours and some compounds at random. Some compounds were tested as several samples or in several runs, with calls that do not always agree.
# Test: HT29 colon tumor cell growth inhibition, primary screen, imaging, high content imaging, 48 h, CellTiter-Glo (AID 771);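 for condensed nuclei: condensed means Hoechst nuclear area under control median minus 1.5 SD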
# Details: HCS imaging cell count, at 10 µM, stronger effect = higher value; for condensed nuclei: measured here: percent cells with condensed nuclei
# [1] = measured here: ATP CellTiter-Glo viability inhibition
SMILES,growth inhibition,growth inhibition [1] [%],condensed nuclei
Cc1c(O)c(CN2CCCC(C)C2)cc2c3c(c(=O)oc12)CCC3 (stereo unspecified),-14.5% (inactive),-14.7,1.69%
COc1cc(/C=C/C(=O)CC(=O)/C=C/c2ccc(O)c(OC)c2)ccc1O,95.8% (active),,35.4%
COc1cccc(C2/C(=C(/O)c3cnn(-c4ccccc4)c3C)C(=O)C(=O)N2CCN(C)C)c1 (stereo unspecified),51.1% (inactive),-8.25,1.69%
CC(COc1ccccc1)NC(C)C(O)c1ccc(O)cc1 (stereo unspecified),22.6% (inactive),,2.89%
CN1CCN(CCCN2c3ccccc3Sc3ccc(C(F)(F)F)cc32)CC1,99.7% (active),,45.5%
Cc1ccc(NC(=O)CSC2=C(C#N)C(c3ccco3)C3=C(CCCC3=O)N2)cc1 (stereo unspecified),18.9% (inactive),-18.4,2.42%
CC/C(C)=C1\SC(N2CCN(C(C)=O)CC2)=NC1=O,-12% (inactive),-28.4,2.39%
CCOc1cc2nc(-c3ccc(OC)c(OC)c3)nc(N3CCOCC3)c2cc1OC,97.2% (active),90,39.3%
COc1cccc(C(=O)NCC(=O)n2nc(C)cc2C)c1,-2.19% (inactive),-15.9,2.14%
Clc1ccc(-n2ncc3c(NCc4ccccn4)ncnc32)cc1,38.1% (inactive),0.14,3.3%
CCN(CC)c1ccc(-c2nn3c(-c4cccnc4)nnc3s2)cc1,90.1% (active),75,4.92%
Fc1ccc2[nH]c3c(N4CCSCC4)ncnc3c2c1,38.7% (inactive),37.9,4.52%
N#CC1=C(N)NC(SCc2ccc(F)cc2)=C(C#N)C12CCCCC2,95.4% (active),69.3,27.3%
CCOC(=O)c1[nH]c2cc(OC)c(OC)cc2c1NC(=O)C(C)N1CCN(Cc2ccccc2)CC1 (stereo unspecified),3.83% (inactive),-7.15,3.08%
COC(=O)C1CCN(c2nc3ccccc3nc2C(C#N)C(=O)NCCc2ccccc2)CC1 (stereo unspecified),30% (inactive),5.48,3.61%
COC(=O)c1ccccc1OCc1cccc(C)n1,39.5% (inactive),2.81,0.9%
Cc1nc(=O)c(-c2ccccc2)c(C)n1-c1ccc(S(N)(=O)=O)cc1,-25.6% (inactive),-8.56,2.99%
N=c1c2c(-c3ccccc3)c(-c3ccccc3)n(Cc3ccccc3)c2ncn1CCCn1ccnc1,99.7% (active),97.2,41.1%
Brc1ccc2c(c1)CNc1c(ncnc1N1CCOCC1)O2,45.1% (inactive),12.2,0.48%
O=C(CCN1CCc2ccccc2CC1)c1ccc2c(c1)OCCO2,18.3% (inactive),14.1,1.32%
COc1ccccc1-n1c(=O)c2c3c(sc2n2c(SC(C)C)nnc12)CCC3,-4.74% (inactive),-1.5,3.08%

SMILES,growth inhibition,growth inhibition [1] [%],condensed nuclei
CN(C)CCCN1c2ccccc2CCc2ccc(Cl)cc21,89.6% (inactive),,39.3%
CC(C)Cc1[nH]c(=O)c(C#N)c2c1COC(C)(C)C2,-9.54% (inactive),6.82,1.96%
Cc1occc1C(=O)OCC(=O)Nc1ccc(F)cc1,41.9% (inactive),18.1,4.91%
CCCCCCCCNC(C)C(O)c1ccc(SC(C)C)cc1 (stereo unspecified),99.7% (active),,50%
CCCCOc1cc(C(=O)NCCN(CC)CC)c2ccccc2n1,2.54% (inactive) and 97.2% (active),,0.87% and 22.7%
O=C(O)/C=C/c1ccc(O)c(O)c1,-1.98% (inactive),,2.21%
Cc1ccc2nc(NCc3ccccc3)[nH]c2c1,87.6% (inactive),67.4,19.4%
CC(CN1c2ccccc2Sc2ccccc21)N(C)C (stereo unspecified),65.5% (inactive),,6.11%
CCOc1ccc(-c2nn3c(-c4ccc(OC)cc4)nnc3s2)cc1,10.5% (inactive),4.54,2.81%
Cc1ccc(C(=O)CSC2=C(C#N)C(c3ccco3)C3=C(CCCC3=O)N2)cc1 (stereo unspecified),86% (inactive),77.7,6.33%
CN=C1c2cc3c(Br)c(OC)ccc3n2CCN1C,13.5% (inactive),20.4,1.37%
CCN(CC)C(=O)c1ccc(O)c(OC)c1,-10.4% (inactive),,2.13%
Clc1ccc(-n2ncc3c(NCc4ccco4)ncnc32)cc1,92.3% (active),76.5,19.6%
CC1(C)Cc2nc(N)c(C(=O)NCCO)cc2CO1,-4.53% (inactive),-20.8,3.27%
CCN(CC)C(=O)CSC1=C(C#N)C(c2ccco2)C(C(=O)OCCOC)=C(C)N1 (stereo unspecified),25.5% (inactive),20.6,3.61%
CCOC(=O)c1ccccc1OCc1cc(/C=N/n2cncn2)ccc1OC,28.7% (inactive),6.4,3.97%
CC(NCCC(c1ccccc1)c1ccccc1)c1ccccc1 (stereo unspecified),95.3% (active),,28.3%
Cc1[nH]c2ccc(F)cc2c(=O)c1SC(F)(F)C(F)C(F)(F)F (stereo unspecified),31.7% (inactive),-13.7,3.08%
CC1(C)Cc2c(c(-c3ccccc3)[nH]c(=O)c2C#N)CS1,40.9% (inactive),27.6,3.57%
COc1ccccc1N1CCN(C2CCN(C(=O)c3cccs3)CC2)CC1,32% (inactive),11.2,4.31%
CC(NCCc1ccc(O)cc1)C(O)c1ccc(O)cc1 (stereo unspecified),-16.3% (inactive),,2.5%

SMILES,growth inhibition,growth inhibition [1] [%],condensed nuclei
COC(=O)Nc1nc2ccc(C(=O)c3ccccc3)cc2[nH]1,86.4% (inactive),,34.6%
CCCc1[nH]nc2c1C(c1cccc(OC)c1)C(C#N)=C(N)O2 (stereo unspecified),55.3% (inactive),9.76,16.6%
CCOc1ccc(Cn2c(O)cc(=O)[nH]c2=O)cc1,-7.52% (inactive),-20.8,1.27%
CCN(CC)CCNC(=O)c1ccccc1N,25.6% (inactive),4.22,0.38%
Fc1ccc2[nH]c3c(N4CCN(Cc5ccc6c(c5)OCO6)CC4)ncnc3c2c1,97.9% (active),92.8,29%
COC(=O)c1[nH]c2cc(OC)ccc2c1NC(=O)CCN1CCCC(C)(C)C1,5.81% (inactive),8.79,1.83%
c1ccc2c(c1)[nH]c1c(N3CCN(C4CCCCC4)CC3)ncnc12,58.7% (inactive),2.53,3.08%
C/C(=N/n1cnnc1)c1cccnc1,-50.9% (inactive),-4.47,2.16%
CCOC(=O)c1[nH]c2ccc(OC)cc2c1NC(=O)CCN1CCc2ccccc2C1,24.3% (inactive),4.08,9.73%
O=c1c(C=NCCCn2ccnc2)c(-c2ccccc2)[nH]n1-c1nc2ccccc2s1,1.39% (inactive),1.73,3.29%
COc1ccc(C(=O)NCCCCCC(=O)O)cc1OC,5.72% (inactive),3.37,1.69%
CNCCCN1c2ccccc2CCc2ccccc21,95.8% (active),,13.8%
Cc1[nH]c2ccc3c(ncn3CCC#N)c2c1C,3.78% (inactive),2.93,1.79%
Cc1cccc(OCc2nc(C)cc(=O)[nH]2)c1,37.9% (inactive),1.04,2.19%
CCCSc1ccc2nc(NC(=O)OC)[nH]c2c1,90.4% (active),,33.3%
CCSC1=C(C#N)C(c2cccs2)C(C(=O)OC)=C(C)N1 (stereo unspecified),-14.9% (inactive),-4.48,2.41%
C[C@]12CC[C@@H]3c4ccc(OC(=O)c5ccccc5)cc4CC[C@H]3[C@@H]1CC[C@@H]2O,90.5% (active),,22.1%
CCOc1ccc2nc(SCC(=O)Nc3ncccn3)[nH]c2c1,-11.5% (inactive),0,3.9%
Cc1cccc(OCC(=O)N2CCC(N3CCOCC3)CC2)c1,-31.7% (inactive),-31.1,0.89%
CN1CCN(CCCN2c3ccccc3Sc3ccc(Cl)cc32)CC1,-16.4% (inactive),,1.86%
Fc1ccc2[nH]c3c(N4CCN(c5ccccc5)CC4)ncnc3c2c1,81.6% (inactive),84.2,29.2%

SMILES,growth inhibition,growth inhibition [1] [%],condensed nuclei
CCc1[nH]nc2c1C(c1ccc(Br)s1)C(C#N)=C(N)O2 (stereo unspecified),61% (inactive),16.8,4.86%
Cc1ccc2[nH]c3c(NCCN4CCOCC4)ncnc3c2c1,45.8% (inactive),24.8,3.45%
Cc1cccc(-n2ncc3c(NCc4ccco4)ncnc32)c1,90.8% (active),68.2,5.66%
Clc1ccc(-n2ncc3c(NCc4cccs4)ncnc32)cc1,-9.4% (inactive),-1.37,3.73%
CCOC(=O)NC(Nc1sc2c(c1C(=O)OC)CCN(C)C2)(C(F)(F)F)C(F)(F)F,-25.9% (inactive),15.4,2.15%
CCCCCCc1cc2cc(-c3nnc(-c4ccccc4O)o3)c(=O)oc2cc1O,4.58% (inactive),3.73,3.18%
CN(C)S(=O)(=O)Nc1ccc(NS(=O)(=O)N(C)C)c(S(=O)(=O)c2ccccc2)c1,17.4% (inactive),-14.5,2.1%
CCCCOc1ccccc1C(=O)NCCCC(=O)O,45.1% (inactive),27.4,2.4%
CCn1nnc(C(=O)O)c1C(=O)O,-4.1% (inactive),-5.53,2.3%
COc1ccc(OC)c(C(O)c2coc3ccc(O)c(CN4CCOCC4)c23)c1 (stereo unspecified),-2.41% (inactive),-6.82,4.2%
CN(C)CCC=C1c2ccccc2CCc2ccccc21,28.2% (inactive),,6.45%
O=C(O)c1ccc(COCC(F)(F)C(F)F)o1,-17.7% (inactive),-10.2,3.29%
CCCOc1ccc2nc(NC(=O)OC)[nH]c2c1,78.7% (inactive),,35.7%
CNCCCC1c2ccccc2C=Cc2ccccc21,98% (active),,25%
CCC1(C)Cc2c(sc3c2c(=O)n(C)c2nnc(SCC(=O)c4ccc(Cl)cc4)n32)CO1 (stereo unspecified),0.56% (inactive),9.73,13.8%
CC(C)(C)c1ccc(C(O)CCCN2CCC(C(O)(c3ccccc3)c3ccccc3)CC2)cc1 (stereo unspecified),98.2% (active),,36.3%
Cn1c(=O)c2c3c(sc2n2c(SCC(=O)c4ccc(Cl)cc4)nnc12)COC(C)(C)C3,-42.1% (inactive),-20.9,0.75%
CC(=O)/C=C(\C)NCCNc1c(F)c(F)c(CO)c(F)c1F,23.4% (inactive),0.5,1.42%
CN(C)CC(O)COc1ccc(C(C)(C)c2ccc(OCC(O)CN(C)C)cc2)cc1 (stereo unspecified),99.1% (active),95.7,29.1%
